Reference: PubChem BioAssay AID1541 (National Center for Advancing Translational Sciences (NCATS), 2009)
Inconclusive results are not listed. Active and inactive are the calls of the source. Calls follow the shape of the dose curve; as a rule, active = well fitted activation curve with a large enough effect; inconclusive = small, poorly fitted or top-dose-only effect, or effect the other way; inactive = no such curve, though single readings can be large or run the other way.

Biological target: Pyruvate kinase PKLR (Homo sapiens) (UniProt P30613)
Sequence (P30613 whole entry, looked up): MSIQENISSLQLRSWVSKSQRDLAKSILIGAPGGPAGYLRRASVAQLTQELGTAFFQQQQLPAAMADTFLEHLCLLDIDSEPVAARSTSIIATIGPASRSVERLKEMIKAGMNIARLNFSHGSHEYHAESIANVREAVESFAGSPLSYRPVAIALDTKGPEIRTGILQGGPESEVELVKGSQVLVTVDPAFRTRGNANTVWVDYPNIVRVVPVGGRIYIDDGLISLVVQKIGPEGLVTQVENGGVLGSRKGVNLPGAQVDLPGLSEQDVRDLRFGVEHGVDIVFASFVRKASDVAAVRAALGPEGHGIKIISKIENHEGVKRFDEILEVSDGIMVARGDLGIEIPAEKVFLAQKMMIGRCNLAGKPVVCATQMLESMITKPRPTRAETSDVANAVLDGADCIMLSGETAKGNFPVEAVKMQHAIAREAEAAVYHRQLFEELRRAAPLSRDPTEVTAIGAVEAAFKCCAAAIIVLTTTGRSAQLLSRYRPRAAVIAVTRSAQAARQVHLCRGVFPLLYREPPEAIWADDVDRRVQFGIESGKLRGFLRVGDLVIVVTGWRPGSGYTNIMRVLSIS
Assay: Secondary assay for Activators of Human Liver Pyruvate Kinase
Conditions: purified hPK-L, LDH-coupled NADH fluorescence kinetic; series mostly up to 57.5 µM
Text: Confirmatory assay NIH Chemical Genomics Center [NCGC] Matthew G. Vander Heiden, M.D., Ph.D. [Harvard Medical School, 77 Avenue Louis Pasteur, Boston, MA 02115] NCGC Assay Overview: Human pyruvate kinase liver (hPK-L)enzyme was supplied as a highly purified (>95% pure) preparation from Harvard Medical School and a secondary assay was used to evaluate compounds. This assay couples the formation of pyruvate from hPK-R using lactate dehydrogenase (LDH) and NADH. The depletion of NADH is followed in a fluorescent-based kinetic assay that follows the formation of pyruvate to lactate, as catalyzed LDH. Pyruvate kinase substrates, PEP and ADP, were present in the assay at 0.1 mM and 4 mM respectively. In this kinetic assay initial rates were determined by following the fluorescence of NADH depletion.
NCGC Assay Protocol Summary: Three uL of substrate mix (final concentration, 50 mM Tris-Cl pH 8.0, 200 mM KCl, 15 mM MgCl2, 0.1 mM PEP, 4.0 mM ADP, and 0.2 mM NADH) was dispensed into black-solid 1536 well plates. 23 nL of compounds were delivered by a pin tool and 1 uL of enzyme mix (final concentrations, 10 nM hPK-L and 1 uM of LDH) was added. Plates were immediately placed in ViewLux (Perkin Elmer) and NADH fluorescence was determined at 30 second exposure intervals for between 3 and 6 minutes. Data were normalized to the uninhibited and EC100 activation using known activators such as fructose-bis-phosphate.

Potency, active:
Cn1c2cc(Br)sc2c2cnn(Cc3ccc(F)cc3F)c(=O)c21 2.51 µM
CC(=O)c1cc2c(s1)c1cnn(Cc3ccccc3F)c(=O)c1n2C 0.794 µM
Cn1c2cc(CO)sc2c2cnn(Cc3ccccc3F)c(=O)c21 2.24 µM
Cc1cc2c(s1)c1cnn(Cc3ccccc3F)c(=O)c1n2C 3.52 µM
Cn1c2ccsc2c2cnn(Cc3ccc(F)cc3)c(=O)c21 17.8 µM
COc1cc2c(s1)c1cnn(Cc3ccccc3F)c(=O)c1n2C 2.51 µM
Cn1c2cc(Br)sc2c2cnn(Cc3c(F)cccc3Cl)c(=O)c21 7.94 µM

Potency, inactive:
O=S(=O)(c1c(F)cccc1F)C1CCN(S(=O)(=O)c2ccc3c(c2)OCCO3)CC1
O=S(=O)(c1ccc2ccccc2c1)N1CCN(S(=O)(=O)c2c(F)cccc2F)CC1
Cc1cc2c(s1)c1cnn(Cc3c(F)cccc3Cl)c(=O)c1n2C
Cn1c2cc(B(O)O)sc2c2cnn(Cc3ccccc3F)c(=O)c21
COc1cccc(Cn2ncc3c4sc(Br)cc4n(C)c3c2=O)c1
Cn1ccc2cc(S(=O)(=O)N3CCN(S(=O)(=O)c4c(F)cccc4F)CC3)ccc21
O=C1CN(S(=O)(=O)c2ccc3c(c2)OCCO3)CCN1S(=O)(=O)c1c(F)cccc1F
Cc1cc2c(s1)c1c(C)nn(Cc3ccccc3F)c(=O)c1n2C
O=C(c1c(F)cccc1F)N1CCN(S(=O)(=O)c2ccc3c(c2)OCCO3)CC1
O=S(=O)(NC1CCC(NS(=O)(=O)c2c(F)cccc2F)CC1)c1ccc2c(c1)OCCO2 (stereo not drawn)
Cn1c2cc(B(O)O)sc2c2cnn(Cc3c(F)cccc3Cl)c(=O)c21
Cn1c2cc(Br)sc2c2cnn(Cc3c(F)cccc3F)c(=O)c21
O=S(=O)(c1ccc2c(c1)OCCCO2)N1CCN(S(=O)(=O)c2c(F)cccc2F)CC1
COc1ccc(S(=O)(=O)N2CCN(S(=O)(=O)c3ccc4c(c3)OCCO4)CC2)cc1
Cc1nc2ccc(S(=O)(=O)N3CCN(S(=O)(=O)c4c(F)cccc4F)CC3)cc2s1
O=S(=O)(c1ccc2c(c1)OCCO2)N1CCN(S(=O)(=O)c2ccccn2)CC1
O=S(=O)(c1ccc2c(c1)OCCO2)N1CCN(S(=O)(=O)c2cccc[n+]2[O-])CC1
Cc1cc2c(s1)c1cnn(Cc3ccc(F)cc3F)c(=O)c1n2C
COc1ccc(Cn2ncc3c4sc(C)cc4n(C)c3c2=O)cc1F
Cc1cc2c(s1)c1cnn(Cc3cccc(Cl)c3)c(=O)c1n2C
COc1cccc(Cn2ncc3c4sc(B(O)O)cc4n(C)c3c2=O)c1
C[C@H]1CN(S(=O)(=O)c2ccc3c(c2)OCCO3)CCN1S(=O)(=O)c1c(F)cccc1F
Cc1cc2c(s1)c1cnn(Cc3ccccc3)c(=O)c1n2C
O=S(=O)(NCC1CN(S(=O)(=O)c2ccc3c(c2)OCCO3)C1)c1c(F)cccc1F
O=S(=O)(NC1CCN(S(=O)(=O)c2c(F)cccc2F)C1)c1ccc2c(c1)OCCO2 (stereo not drawn)
O=S(=O)(NCCCCNS(=O)(=O)c1c(F)cccc1F)c1ccc2c(c1)OCCO2
